TCR CD3 inh – inhibitors of human TCR-CD3 interaction, primary screen, biochemical, fluorescence, TAMRA-labeled TCR probe | hit rate 0.37% among 360,000 | inhibition, % at 9.4 µM | T-cell receptor (TCR);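 also: recombinant mutant TCR 2C K166C tagged with TAMRA read by polarization; 0% = receptor in buffer alone and 100% = receptor with positive control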
PAD4 inh – human PAD4 inhibitors, primary screen, biochemical, fluorescence polarization, 1536-well format. inhibition, % at 6.36 µM. recombinant PAD4, RCA probe fluorescence polarization. hit rate 0.41% among 330,000;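 active = percent inhibition above a cutoff equal to the mean of all tested compounds plus 3 SD, cut at about 15% in these data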;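 also: 0% = PAD4 with RCA probe and DMSO and 100% = probe without PAD4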
Target sequence (Q9UM07 whole entry, looked up): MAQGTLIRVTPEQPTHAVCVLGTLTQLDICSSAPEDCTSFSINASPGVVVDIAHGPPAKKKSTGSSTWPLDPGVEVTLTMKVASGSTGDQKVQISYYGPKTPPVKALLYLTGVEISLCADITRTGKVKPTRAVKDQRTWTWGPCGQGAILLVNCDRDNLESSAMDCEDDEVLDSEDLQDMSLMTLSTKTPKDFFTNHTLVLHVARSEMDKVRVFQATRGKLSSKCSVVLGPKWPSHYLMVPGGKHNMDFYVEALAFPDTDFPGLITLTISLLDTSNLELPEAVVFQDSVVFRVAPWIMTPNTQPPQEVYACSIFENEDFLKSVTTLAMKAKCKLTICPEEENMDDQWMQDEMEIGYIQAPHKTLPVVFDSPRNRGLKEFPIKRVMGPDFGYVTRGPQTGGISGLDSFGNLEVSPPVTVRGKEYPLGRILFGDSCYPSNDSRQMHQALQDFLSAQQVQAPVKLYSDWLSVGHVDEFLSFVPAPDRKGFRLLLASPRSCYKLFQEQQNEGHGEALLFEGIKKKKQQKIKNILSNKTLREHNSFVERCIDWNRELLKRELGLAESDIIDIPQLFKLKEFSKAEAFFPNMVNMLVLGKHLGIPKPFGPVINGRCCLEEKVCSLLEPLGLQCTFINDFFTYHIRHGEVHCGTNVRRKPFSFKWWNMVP
SIAE inh – human SIAE inhibitors, primary screen, biochemical, fluorescence polarization, FP-Rh probe, 1536-well HTS. Sialate O-acetylesterase (Homo sapiens), Q9HAT2. SIAE FP-Rh probe binding. inhibition, % at 9.66 µM. hit rate 0.69% among 370,000. AID 1053197, 2014;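 active = inhibition above a cutoff: mean of compounds within the control limits plus 3 SD of those, cut at about 17% in these data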;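 also: 0% = plate median of compound wells and 100% = probe without SIAE protein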
Fam108B inh – mouse Fam108B serine hydrolase inhibitors, primary screen, counter-screen for RBBP9 inhibitor project, biochemical, fluorescence polarization | recombinant Fam108B, FP-Rh probe fluorescence polarization | inhibition, % at 9.51 µM | hit rate 0.33% among 300,000 | AID 1947, 2009;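 active = inhibition above the screen mean inhibition plus 3 SD, computed separately per campaign, cut at about 18% in these data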;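 also: inhibitors lower polarization as less probe binds the enzyme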
PRMT1 FP inh – PRMT1 methyltransferase inhibitors, primary screen, biochemical, fluorescence polarization; recombinant PRMT1, activity-based probe fluorescence polarization; inhibition, % at 2.79 µM; hit rate 1.3% among 370,000;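 active = inhibition above about 21% made by adding two undisclosed values, limit read from the data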
PME-1 primary – PME-1 inhibitors via competitive probe labeling, primary screen, biochemical, fluorescence polarization, FP-Rh probe, HTS. hit rate 0.53% among 320,000. AID 2130, 2009. Protein phosphatase methylesterase 1 (Homo sapiens), Q9Y570. recombinant PME-1. inhibition, % at 5.9 µM;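 active = inhibition above the campaign mean of all compounds plus 3 SD, cut at about 26% in these data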;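 also: competitive labeling of PME-1 active site by serine hydrolase directed probe; 0% = PME-1 with DMSO and 100% = wells lacking PME-1 enzyme; inhibitors block probe labeling so polarization falls and inhibition rises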
BSA probe FL – compounds interfering with TAMRA-BSA probe, counter-screen for TCR-CD3 interaction inhibitor project, biochemical, fluorescence, TAMRA-labeled BSA; shares compounds with TCR CD3 inh; TAMRA-labeled BSA probe fluorescence counterscreen; inhibition, % at 9.4 µM; hit rate 10% among 1,200; in the data active = inhibition above about 23%;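 also: 0% = buffer low control and 100% = reference high control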
TCR-CD3 conf – TCR-CD3 interaction inhibitors, retest, confirmation, biochemical, fluorescence, TAMRA-labeled TCR probe; hit rate 48% among 1,200; TAMRA-labeled TCR probe fluorescence binding assay; shares compounds with TCR CD3 inh; inhibition, % at 9.4 µM
* = called active by the depositor; . = no result shown. Rows were chosen to be rich in hits. Some 2.6% of all compounds tested hit in one or more screens of this group. Rule as the data show it, unless noted: active = inhibition above about 19%; inactive = the rest.

SMILES	TCR CD3 inh	PAD4 inh	SIAE inh	Fam108B inh	PRMT1 FP inh	PME-1 primary	BSA probe FL	TCR-CD3 conf
C[C@@H]1OC(C2CCCCC2)N(C)[C@H]2C[C@H]3c4[nH]c5cccc(-c6ccccc6)c5c4CCN3C[C@@H]12 (stereo not given in full)	.	.	-1	.	2	.	.	.
Cc1ccc(S(=O)(=O)/N=C2\C=C(NS(=O)(=O)c3ccccc3)C(=O)c3ccccc32)cc1	-1	.	-6	.	-1	.	.	.
Cc1cc(C)cc(NC(=S)Nc2cccc3ccccc23)c1	1	-3	3	-1	3	4	.	.
CCOC(=O)CS(=O)(=O)c1nc(-c2ccccc2)cc(C(F)(F)F)n1	22*	0	-5	-3	18	-1	1	0
Cc1cc2cc(CNC(=O)c3ccc(S(=O)(=O)N4CCCC4)cc3)ccc2n1C	70*	15	26*	-1	3	1	3	0
CCc1n[nH]c(=S)n1/N=C/c1cc(OC)cc([N+](=O)[O-])c1O	44*	-1	8	2	3	4	-14	44*
COc1cc(CNCCN2CCOCC2)ccc1OCc1ccc(Cl)cc1Cl	-3	-2	-1	-3	0	6	.	.
CC(=O)c1ccc(OCc2cn(CC(=O)c3ccc(O)cc3)nn2)cc1	1	.	0	.	1	.	.	.
O=C1CC(=O)N(CCNc2ncc(C(F)(F)F)cc2Cl)C(=O)N1	-4	-5	-3	0	7	-4	.	.
O=C1C=C(N2CCN(c3ccccn3)CC2)C(=O)c2c(O)ccc(O)c21	1	.	6	.	2	.	.	.
O=c1c(CO)cc(CO)cc(CO)c1O	31*	4	6	1	-1	-6	-1	22*
Cc1cccc(NC(=O)CSc2nnc(-c3ccccc3)n2N)c1	24*	-3	1	-2	-3	-26	2	0
Cc1ccc2c(=O)cc(C(F)F)oc2c1	23*	-3	5	-2	1	-2	-4	-1
CC(C)(C)c1ccc(S(=O)(=O)N2CCCC(C(=O)NCCN3CCC(Cc4ccccc4)CC3)C2)cc1 (stereo not given)	.	.	-1	.	3	.	.	.
COC(=O)c1ccccc1NC(=S)NC(=O)c1ccc2c(c1)OCO2	45*	.	3	.	5	.	-1	-1
Cc1ccc(C)c(NC(=O)NNC(=O)c2cc3ccccc3cc2O)c1	22*	-1	6	2	-1	4	-8	18
Oc1ccccc1-c1nc(N2CCCC2)c2ccccc2n1	8	-16	2	-10	-3	-12	.	.
COCCn1c(=NC(=O)c2cc(-c3cccs3)nc3ccccc23)sc2cc(S(N)(=O)=O)ccc21	29*	-6	-118	-61	-2	-78	2	21*
COc1cccc(NC(=O)C2CCCN2C(=O)Nc2ccc(Cl)cc2)c1 (stereo not given)	.	.	-6	.	-3	.	.	.
COC(=O)[C@]12C[C@H](CC(=O)NCc3cccc(C(F)(F)F)c3)C(=O)N(CCC3=CCCCC3)C1=C[C@H](C(C)C)O[C@@H]2C1CC1	.	.	-4	.	0	.	.	.
O=S(=O)(Nc1cccc2ncccc12)c1cccc(C(F)(F)F)c1	20*	-7	1	.	1	8	3	8
O=C(CCc1c[nH]c2ccccc12)Nc1ccc(Nc2cccnc2)c(Br)c1	-6	.	17	.	4	.	.	.
Cc1ccc(C)c(N(CC(=O)Nc2ccc(-c3nc4ccc(C)cc4s3)cc2)S(C)(=O)=O)c1	20*	0	-5	-2	0	-11	9	15
